High-throughput results (PubChem BioAssay)
DAX1 inh-1 = DAX1 (NR0B1) inhibitors, primary screen, cell-based, HEK293, Gal4-DAX1, luciferase luminescence. HEK293 Gal4-DAX1 luciferase reporter. AID 504766, 2011. 0.99% of 340,000 active. inhibition, % at 6.75 µM;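 active means inhibition above the mean over all tested compounds plus 3 SD, cut at about 4.2% in these data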;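 further: 0% = DAX1-transfected cells with DMSO and 100% = empty-vector control cells with DMSO; inhibition shows as a rise in luminescence from relieved DAX1 repression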
Target sequence (P51843 207-470 limits assumed): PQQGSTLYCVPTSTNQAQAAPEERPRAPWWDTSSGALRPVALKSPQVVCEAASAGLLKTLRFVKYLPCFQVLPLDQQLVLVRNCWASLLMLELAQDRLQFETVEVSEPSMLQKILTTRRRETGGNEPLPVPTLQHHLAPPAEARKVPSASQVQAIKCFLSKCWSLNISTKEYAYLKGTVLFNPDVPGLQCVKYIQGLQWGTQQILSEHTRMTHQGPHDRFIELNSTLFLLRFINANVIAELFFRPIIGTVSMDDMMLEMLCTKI
SMARCA2 act = SMARCA2 (BRM) function activators, primary screen, cell-based, luminescence, high throughput; activation, % at 9.1 µM; MG213 cells, MMTV-luciferase reporter, dexamethasone, overnight; AID 652017, 2013; 1% of 370,000 active; in the data active means activation above about 7.8%;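 further: 0% = vehicle wells and 100% = reference activator wells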
hcDAF12 agonist = H. contortus DAF-12 nuclear receptor activators, primary screen, cell-based, luminescence, HEK293, lit1-tk-luc reporter; 1.4% of 370,000 active; activation, % at 6.8 µM; HEK293 hcDAF-12 lit1-tk-luc reporter; 0% DMSO, 100% Δ7-dafachronic acid;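 active means activation above the mean of all tested compounds plus 3 SD, cut at about 5.5% in these data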;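 further: 100% = response to 3 µM Δ7-dafachronic acid high control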
hgDAF-12 ag = H. glycines DAF-12 receptor agonists, primary screen, cell-based, luminescence, HEK293, GAL4 fusion, UAS-luciferase; 1.8% of 370,000 active; AID 687014, 2013; activation, % at 6.8 µM; Nuclear hormone receptor DAF-12 (Heterodera glycines), GAL4 fusion; HEK293 GAL4-hgDAF12 UAS-luciferase reporter, agonist luminescence; normalized to butyrate control;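 active means activation above a cutoff set at the mean of all screened compounds plus 3 SD, cut at about 10% in these data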;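 further: 0% = DMSO wells and 100% = sodium butyrate wells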
DAX1 inh-2 = DAX1 (NR0B1) inhibitors on StAR promoter, primary screen, cell-based, luminescence, SF-1 (NR5A1), full-length DAX-1; 1.1% of 370,000 active; AID 652010, 2013; HEK293T StAR-luciferase reporter, SF-1/DAX-1 repression relief; inhibition, % at 6.8 µM;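 active means inhibition above the mean over all tested compounds plus 3 SD, cut at about 3.6% in these data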;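 further: 0% = DAX-1 cells with DMSO and 100% = cells lacking DAX-1 with DMSO; higher inhibition means more luminescence from relief of DAX-1 repression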
ssDAF12 agonist = S. stercoralis DAF-12 nuclear receptor activators, primary screen, cell-based, luminescence, HEK293, GRIP1 co-expression, lit1-tk-luc | Nuclear hormone receptor DAF-12 (Strongyloides stercoralis) | HEK293 ssDAF-12/GRIP1 lit1-tk-luc reporter; % of 3 µM dafachronic acid response | activation, % at 6.8 µM | 1% of 370,000 active;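 active means activation above the mean over all tested compounds plus 3 SD, cut at about 0.9% in these data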;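 further: 0% = DMSO-only wells and 100% = 3 µM delta7-dafachronic acid wells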
SMARCA2 act conf = SMARCA2 (BRM) function activators, confirmation, cell-based, luminescence, triplicate; shares compounds with SMARCA2 act; MG213 cells, MMTV-luciferase with dexamethasone, overnight; MG213 cells expressing E1A, Rb sequestered; DMSO wells 0%, reference activator 100%; activation, % at 9.1 µM; 30% of 3,500 active;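 active means activation above its plate's cutoff, the mean activation of tested wells plus 3 SD, cut at about 7.9% in these data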
GAL4-VP16 Luc = GAL4-VP16 luciferase reporter activation, counter-screen for SMARCA2 (BRM) activator project, cell-based, pG5luc, luminescence, high throughput. shares compounds with SMARCA2 act. HEK293 GAL4-VP16 pG5luc reporter; scaled: DMSO wells 0%, SAHA wells 100%. activation, % at 9.1 µM. 41% of 3,500 active. AID 686939, 2013;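 active means activation above the solvent-only control well mean plus 3 SD, averaged across control plates, cut at about 5.2% in these data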
Active calls of the source: *; . = no result shown. A selection: hits, their analogues and other compounds. The true share with any hit is near 4.8%.

SMILES	DAX1 inh-1	SMARCA2 act	hcDAF12 agonist	hgDAF-12 ag	DAX1 inh-2	ssDAF12 agonist	SMARCA2 act conf	GAL4-VP16 Luc
O=C1c2cccc3c([N+](=O)[O-])ccc(c23)C(=O)N1c1ccccn1	-1.9	14.2*	-2.0	-4.4	-2.5	-1.3	-15.7	6.5*
Cc1cccc2sc(NC(=O)c3ccc(OCC4CCCO4)cc3)nc12 (configuration not stated)	0.2	11.6*	2.4	12.7*	1.9	-0.9	-2.2	3.5
COC(=O)[C@@H](Cc1ccccc1)NC(=O)[C@H]1O[C@@H](n2cnc3c(=O)[nH]c(N)nc32)[C@H](O)[C@@H]1O	.	0.4	-0.2	-0.9	-0.2	-1.0	.	.
COc1ccccc1-c1csc(C(NC(C)=O)c2cccc(F)c2)n1 (configuration not stated)	.	8.4*	0.0	2.1	2.2	-1.2	2.6	0.7
CCCC[C@H]1C2CC(OC(=O)Nc3ccc(C#N)cc3)C(C2)[C@H]2CCCCN21 (some centres not stated)	.	-1.6	-1.4	3.5	-0.4	0.0	.	.
Cc1nc2c(sc3nc(N4CCOCC4)c4c(c32)CC(C)(C)OC4)c(-c2ccc(Cl)cc2)c1C(=O)O	-1.4	8.4*	-0.7	-0.4	0.0	-1.3	-5.3	-0.4
Cn1nc([N+](=O)[O-])nc1S(C)(=O)=O	-0.6	51.6*	0.1	-0.3	-0.1	-1.1	48.9*	0.3
O=C(O)CC(C(=O)O)C(=Cc1ccccc1)c1ccccc1 (configuration not stated)	0.4	-3.9	1.1	1.8	-0.3	-1.4	.	.
O=C(NC1CCCCCC1)C(=S)NCCc1ccccc1	0.0	-3.0	0.6	-1.4	0.2	-0.4	.	.
CCn1cc(C(=O)O)c(=O)c2cc(F)c(N3CCN(C(=S)NC(=O)c4ccccc4Cl)CC3)cc21	3.8	9.1*	-1.4	0.5	-0.4	-1.6	2.9	1.6
COC(=O)[C@]12CCCCC=C1N(Cc1ccc(OC)cc1)C(=O)[C@@H]2CC(=O)NCc1ccc(C)o1	.	0.0	-2.4	-1.8	-1.1	-0.9	.	.
O=C(NC1=N[C@@]2(C=C3CCCCC3n3c(=O)n(-c4ccccc4)c(=O)n32)[C@H](Cc2ccccc2)N1Cc1ccccc1)c1ccccc1 (some centres not stated)	.	-5.3	-1.9	-1.9	0.0	-1.4	.	.
CCCN(C(=O)CCc1cn(CCC)c2ccccc12)c1ccc(Oc2cccnc2)cc1	.	2.0	-0.5	3.8	-0.2	-1.3	.	.
CCCCNS(=O)(=O)CC1NCc2cc(OC)ccc21 (configuration not stated)	.	-6.1	-1.8	-0.2	0.3	-1.6	.	.
CC(=O)NC(Cc1ccc2c(c1)OCO2)C(=O)N1CCCC1 (configuration not stated)	.	-0.9	-1.4	1.2	0.3	-0.9	.	.
Nn1c(SCC(=O)Nc2ccc(C(=O)O)cc2)nnc1-c1ccco1	.	0.3	-0.8	2.9	-0.1	-1.0	.	.
CCN(CC)C(=O)c1ncn2c1C(=O)NC[C@@H]2C	.	-1.0	0.5	1.1	-0.2	-1.2	.	.
O=C(N/N=C/C=C/c1ccccc1)c1ccncc1	2.1	-3.4	1.0	2.6	0.7	-1.5	.	.
O=S1(=O)CC(N2CCN(CCO)CC2)CN1Cc1ccc(F)cc1 (configuration not stated)	.	8.1*	-0.9	1.0	-0.1	-0.3	-4.2	-0.6
CC1CN(C(=O)CCC(=O)NC(C)c2ccccc2)c2cc(Cl)ccc2O1 (configuration not stated)	-0.3	8.3*	1.0	4.9	-1.0	-1.1	-2.1	1.5
Cc1ccccc1NC(=O)c1ccc([N+](=O)[O-])o1	1.1	10.6*	-2.0	-4.6	-2.4	-0.9	11.2*	3.5
Cc1ccc(Cc2c(-c3cccc(Br)c3)nc3ccc(Br)cn23)cc1	.	5.7	0.6	5.7	2.8	-0.6	.	.
CCN(CC)C(=S)SCC(=O)Nc1nc(=O)c2ccccc2s1	0.2	8.5*	-0.4	0.2	0.8	-1.3	1.7	1.8
COc1ccc(NC(=O)/C=C/c2cccc(F)c2)cn1	2.4	11.6*	1.9	13.1*	3.4	-0.6	3.2	10.4*
Cn1ccc(C(=O)N/N=C/c2ccccc2[N+](=O)[O-])n1	1.6	8.2*	2.0	3.3	0.3	-0.7	7.7	5.0
SMILES	DAX1 inh-1	SMARCA2 act	hcDAF12 agonist	hgDAF-12 ag	DAX1 inh-2	ssDAF12 agonist	SMARCA2 act conf	GAL4-VP16 Luc
CCN1CCN(Cc2ccc(NC(=O)c3cc(NC(=O)C(=O)c4c[nH]c5ccccc45)cc(OC)c3)cc2C(F)(F)F)CC1	-0.2	10.4*	1.0	-0.1	0.1	-0.5	-14.9	2.6
O=C(Nc1ccc(CCC(=O)N2CCCC2)cc1)c1ncn[nH]1	0.1	8.2*	-0.7	-2.4	-0.4	-1.2	-4.7	2.2
Cn1c(=O)c2[nH]c(SCC(=O)NCCc3cccc(F)c3)nc2n(C)c1=O	.	-2.6	-0.7	-0.6	-0.4	-0.8	.	.
CN(C)S(=O)(=O)c1cc(NC(=O)CN2CCCc3ccccc32)ccc1Cl	-0.1	-3.6	1.6	0.5	-0.8	-1.0	.	.
Cc1ccc(-c2cc(C(=O)NCc3cnn(C)c3)c3cc(Br)ccc3n2)cc1	-0.3	11.9*	1.5	-0.6	-0.3	-0.9	1.7	6.6*
N#C/C(=C\c1ccc([N+](=O)[O-])cc1)c1ccccn1	2.4	10.3*	0.1	6.4	-1.3	-1.0	5.8	6.7*
O=C(NC1CCN(Cc2ccccc2)CC1)c1ccccc1Cl	-1.1	-2.1	0.5	-1.8	-0.3	-0.6	.	.
C[C@H]1/C=C/CC(=O)N[C@@H](c2ccc3ccccc3c2)[C@@H](C)/C=C/CC(=O)N[C@H]1c1ccc2ccccc2c1	.	0.0	-2.5	0.7	-0.7	0.2	.	.
CCNC(=S)NNC(=O)c1ccccc1Cl	0.4	8.2*	1.1	3.1	0.1	-1.9	6.0	-0.2
Clc1cccc(CN2CCN(c3ncc(Cc4ccccc4)cn3)CC2)c1Cl	.	-7.2	-3.2	-6.2	-3.3	-2.0	.	.
N/C(=N\OC(=O)c1cccc2ccccc12)c1cccc([N+](=O)[O-])c1	0.7	-0.8	0.4	-0.9	0.7	-1.5	.	.
CCCc1ncc(C[n+]2ccccc2C)c(N)n1	0.1	9.1*	-1.0	-1.6	0.2	-1.3	-0.8	0.6
O=C(COC(=O)c1ccc(S(=O)(=O)N2CCCC2)cc1)Nc1cccc(F)c1	-0.7	10.4*	1.0	2.9	-3.0	-1.7	0.6	0.2
COC(=O)[C@H]1C[C@@]2(O)CN(S(=O)(=O)c3ccc(C)cc3)C[C@@]2(OC(=O)NCc2ccccc2F)C[C@H]1C(=O)OC	2.0	-5.4	0.8	-1.6	1.1	-0.4	.	.
